One may read the AC50 as the concentration giving half of the maximal activity seen.

Results on 3 molecules are retold here after PubChem BioAssay (EPA / NIEHS).

Holding throughout (settings): mRNA level, 48 h; actives raise or lower the signal
Read-out in test [1]: adenosine kinase (ADK) gene, ADK (gene 132)
Nature of the test: LTEA_HepaRG_ADK: Life Technologies and Expression Analysis (LTEA) Assay for adenosine kinase (ADK) gene using HepaRG (AID 2283471). In outline: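 Read-out is ADK transcript level measured by qRT-PCR and normalised to three housekeeping genes. Cells are human HepaRG, dosed for 48 h at up to 100 uM in 0.5% DMSO. Gain or loss of signal is fitted against DMSO controls.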

Read-out in test [2]: Alpha-fetoprotein (AFP) gene, AFP (gene 174)
Description: LTEA_HepaRG_AFP: Life Technologies and Expression Analysis (LTEA) Assay for Alpha-fetoprotein (AFP) gene using HepaRG (AID 2283472). In outline:
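AFP transcript measured by TaqMan qRT-PCR with three housekeeping genes for normalization, after 48 h chemical treatment of HepaRG cells (top 100 uM, half-log steps, 0.5% DMSO). Gain or loss fitted against vehicle.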

Read-out in another test: BCL2L11 (gene 10018)
Nature of the test: LTEA_HepaRG_BCL2L11: Life Technologies and Expression Analysis (LTEA) Assay for Bcl-2 (BCL2L11) gene using HepaRG (AID 2283473). In outline: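 Differentiated human HepaRG cells were exposed 48 h in serum-free induction medium to eight half-log concentrations up to 100 uM in 0.5% DMSO, in duplicate. BCL2L11 mRNA was quantified by TaqMan qRT-PCR, normalized to ACTB, GAPDH and POLR2A; induction or repression fitted versus DMSO.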

Read-out in test [3]: Apolipoprotein A-V (APOA5) gene, APOA5 (gene 116519)
Nature of the test: LTEA_HepaRG_APOA5: Life Technologies and Expression Analysis (LTEA) Assay for Apolipoprotein A-V (APOA5) gene using HepaRG (AID 2283474). In outline:
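Differentiated HepaRG cells in serum-free induction medium, exposed 48 h in duplicate to eight half-log concentrations topping at 100 uM (0.5% DMSO). APOA5 mRNA by Fluidigm TaqMan qRT-PCR, normalized to ACTB, GAPDH and POLR2A; bidirectional fit versus DMSO.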

Read-out in test [4]: Apoptosis regulator Bcl-2 (Homo sapiens) (UniProt P10415)
Description: LTEA_HepaRG_BCL2: Life Technologies and Expression Analysis (LTEA) Assay for Bcl-2 gene using HepaRG (AID 2283475). In outline: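 qRT-PCR of BCL2 transcript, normalized to three housekeeping genes (ACTB, GAPDH, POLR2A), after 48 h chemical exposure of HepaRG cells; concentrations top 100 uM with half-log dilutions, 0.5% DMSO vehicle, duplicates; changes up or down fitted relative to vehicle.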

Read-out in test [5]: Bcl-2 (BID) gene, BID (gene 637)
Nature of the test: LTEA_HepaRG_BID: Life Technologies and Expression Analysis (LTEA) Assay for Bcl-2 (BID) gene using HepaRG (AID 2283476). In outline: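 Duplicate 48 h treatments of HepaRG cells in serum-free induction medium spanned 100 uM downward in half-log steps, 0.5% DMSO. Transcript change quantified by qRT-PCR against three housekeeping genes, fitted up or down versus DMSO.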

Read-out in the next test: Caspase-3 (Homo sapiens) (UniProt P42574)
Description: LTEA_HepaRG_CASP3: Life Technologies and Expression Analysis (LTEA) Assay for cysteine-aspartic acid protease (CASP3) using HepaRG (AID 2283477). In outline:
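Differentiated HepaRG cells, plated 48 h, were treated in duplicate in serum-free induction medium for 48 h with eight half-log concentrations up to 100 uM in 0.5% DMSO. CASP3 mRNA measured by qRT-PCR, normalized to ACTB, GAPDH, POLR2A.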

Read-out in test [6]: Cytochrome P450 (CYP24A1), CYP24A1 (gene 1591)
Nature of the test: LTEA_HepaRG_CYP24A1: Life Technologies and Expression Analysis (LTEA) Assay for Cytochrome P450 (CYP24A1) using HepaRG (AID 2283478). In outline: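 HepaRG cells plated 48 h, then exposed in duplicate in serum-free induction medium for 48 h to 8-point half-log series from 100 uM in 0.5% DMSO. CYP24A1 mRNA by Fluidigm qRT-PCR, normalized to ACTB, GAPDH, POLR2A; bidirectional fit versus DMSO.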

Read-out in test [7]: Cytochrome P450 (CYP1A2), CYP1A2 (gene 1544)
Nature of the test: LTEA_HepaRG_CYP1A2: Life Technologies and Expression Analysis (LTEA) Assay for Cytochrome P450 (CYP1A2) using HepaRG (AID 2283479). In outline:
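Differentiated human HepaRG cells in serum-free induction medium exposed 48 hours in duplicate to 8 half-log concentrations from 100 uM, 0.5% DMSO. CYP1A2 mRNA quantified by qRT-PCR, normalized to ACTB, GAPDH and POLR2A; bidirectional fitting versus DMSO.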

Read-out in test [8]: cysteine-aspartic acid protease (CASP8), CASP8 (gene 841)
Description: LTEA_HepaRG_CASP8: Life Technologies and Expression Analysis (LTEA) Assay for cysteine-aspartic acid protease (CASP8) using HepaRG (AID 2283480). In outline: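 qRT-PCR readout of CASP8 mRNA, normalized to three housekeeping genes, after 48 h chemical exposure of HepaRG cells; 8-point half-log series, top 100 uM, 0.5% DMSO vehicle. Bidirectional curve fitting against DMSO baseline.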

Read-out in test [9]: Cytochrome P450 (CYP2B6), CYP2B6 (gene 1555)
Description: LTEA_HepaRG_CYP2B6: Life Technologies and Expression Analysis (LTEA) Assay for Cytochrome P450 (CYP2B6) using HepaRG (AID 2283481). In outline:
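Differentiated human HepaRG cells in serum-free induction medium, dosed in duplicate for 48 h over 8 half-log concentrations topping at 100 uM (0.5% DMSO). CYP2B6 mRNA measured by TaqMan qRT-PCR, normalized to ACTB, GAPDH, POLR2A; bidirectional fit versus DMSO.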

Read-out in test [10]: Cytochrome P450 2C19 (Homo sapiens) (UniProt P33261)
Nature of the test: LTEA_HepaRG_CYP2C19: Life Technologies and Expression Analysis (LTEA) Assay for CYP2C19 using HepaRG (AID 2283482). In outline: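 Differentiated HepaRG cells in serum-free induction medium exposed 48 h in duplicate, 8 concentrations from 100 uM by half-log steps in 0.5% DMSO. CYP2C19 mRNA measured by TaqMan qRT-PCR, normalized to ACTB, GAPDH, POLR2A. Bidirectional fit versus DMSO.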

Read-out in another test: CYP2C8 (gene 1558)
Description: LTEA_HepaRG_CYP2C8: Life Technologies and Expression Analysis (LTEA) Assay for CYP2C8 using HepaRG (AID 2283483). In outline:
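HepaRG (human liver line), 48 h chemical exposure, 8-pt half-log series from 100 uM, 0.5% DMSO vehicle. Readout: CYP2C8 transcript by qRT-PCR, housekeeping-normalized. Bidirectional fit vs DMSO baseline.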

Read-out in a further test: CYP2C9 (gene 1559)
Description: LTEA_HepaRG_CYP2C9: Life Technologies and Expression Analysis (LTEA) Assay for CYP2C9 using HepaRG (AID 2283484). In outline: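 HepaRG, 48 h dosing, 8-pt half-log series, top 100 uM, 0.5% DMSO vehicle. Read-out: CYP2C9 transcript by TaqMan qRT-PCR, housekeeping-normalized (ACTB/GAPDH/POLR2A). Gain or loss fitted vs DMSO baseline.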

Read-out in the next test: CYP2E1 (gene 1571)
Nature of the test: LTEA_HepaRG_CYP2E1: Life Technologies and Expression Analysis (LTEA) Assay for CYP2E1 using HepaRG (AID 2283485). In outline: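 CYP2E1 transcript measured by Fluidigm qRT-PCR against three housekeeping genes in human HepaRG cells treated 48 h (top 100 uM, half-log steps, 0.5% DMSO vehicle). Gain or loss fitted relative to DMSO baseline.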

Read-out in another test: CYP4A11 (gene 1579)
Description: LTEA_HepaRG_CYP4A11: Life Technologies and Expression Analysis (LTEA) Assay for CYP4A11 using HepaRG (AID 2283486). In outline: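 Differentiated HepaRG cells, 48 h after plating, exposed in duplicate for 48 h to 8 half-log concentrations up to 100 uM in 0.5% DMSO in serum-free induction medium. CYP4A11 mRNA measured by TaqMan qRT-PCR, normalized to ACTB, GAPDH and POLR2A.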

Read-out in test [11]: DNA damage-inducible transcript 3 (DDIT3), DDIT3 (gene 1649)
Nature of the test: LTEA_HepaRG_DDIT3: Life Technologies and Expression Analysis (LTEA) Assay for DNA damage-inducible transcript 3 (DDIT3) using HepaRG (AID 2283488). In outline: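 DDIT3 transcript was quantified by qRT-PCR with ACTB/GAPDH/POLR2A normalization after 48 h chemical treatment of differentiated HepaRG cells in 0.5% DMSO. Dosing was eight-point, half-log, top 100 uM, duplicate wells. Curves fitted bidirectionally versus DMSO.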

Read-out in test [12]: Pro-epidermal growth factor (Homo sapiens) (UniProt P01133)
Description: LTEA_HepaRG_EGF: Life Technologies and Expression Analysis (LTEA) Assay for Epidermal growth factor (EGF) using HepaRG (AID 2283489). In outline: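 HepaRG cells (~100,000/well, 48 h pre-culture) exposed in duplicate for 48 h in serum-free induction medium to 8 half-log concentrations up to 100 uM in 0.5% DMSO. EGF mRNA by qRT-PCR, normalized to ACTB/GAPDH/POLR2A; bidirectional fit versus DMSO.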

Read-out in test [13]: Early growth response protein 1 (EGR1) transcription factor, EGR1 (gene 1958)
Nature of the test: LTEA_HepaRG_EGR1: Life Technologies and Expression Analysis (LTEA) Assay for Early growth response protein 1 (EGR1) transcription factor using HepaRG (AID 2283490). In outline: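 HepaRG, 48 h exposure, 8-pt half-log series from 100 uM, 0.5% DMSO vehicle; EGR1 transcript by TaqMan qRT-PCR (Fluidigm array), housekeeping-normalized; bidirectional fit relative to DMSO baseline.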

Read-out in test [14]: Cytochrome P450 3A4 (Homo sapiens) (UniProt P08684)
Nature of the test: LTEA_HepaRG_CYP3A4: Life Technologies and Expression Analysis (LTEA) Assay for CYP3A4 using HepaRG (AID 2283487). In outline: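 HepaRG, 48 h exposure, 8-pt CRC from 100 uM (half-log), 0.5% DMSO, duplicates; serum-free induction medium. Readout: CYP3A4 mRNA, qRT-PCR, ACTB/GAPDH/POLR2A normalization. Bidirectional fit vs DMSO.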

Each structure is given as a SMILES string. The source made the active and inactive calls. How the source made its calls: active means hit-call score of the fitted dose curve at least 0.9, where 1 is the maximum; inactive means score below 0.9.

Apoptosis regulator Bcl-2 (Homo sapiens), sequence (P10415 whole entry, looked up): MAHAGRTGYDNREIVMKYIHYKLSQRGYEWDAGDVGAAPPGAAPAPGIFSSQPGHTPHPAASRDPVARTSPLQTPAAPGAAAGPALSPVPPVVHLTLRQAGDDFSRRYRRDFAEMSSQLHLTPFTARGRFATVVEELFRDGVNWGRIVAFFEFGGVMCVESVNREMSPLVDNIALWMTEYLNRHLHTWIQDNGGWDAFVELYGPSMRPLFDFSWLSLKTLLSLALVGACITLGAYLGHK
Cytochrome P450 2C19 (Homo sapiens), sequence (P33261 whole entry, looked up): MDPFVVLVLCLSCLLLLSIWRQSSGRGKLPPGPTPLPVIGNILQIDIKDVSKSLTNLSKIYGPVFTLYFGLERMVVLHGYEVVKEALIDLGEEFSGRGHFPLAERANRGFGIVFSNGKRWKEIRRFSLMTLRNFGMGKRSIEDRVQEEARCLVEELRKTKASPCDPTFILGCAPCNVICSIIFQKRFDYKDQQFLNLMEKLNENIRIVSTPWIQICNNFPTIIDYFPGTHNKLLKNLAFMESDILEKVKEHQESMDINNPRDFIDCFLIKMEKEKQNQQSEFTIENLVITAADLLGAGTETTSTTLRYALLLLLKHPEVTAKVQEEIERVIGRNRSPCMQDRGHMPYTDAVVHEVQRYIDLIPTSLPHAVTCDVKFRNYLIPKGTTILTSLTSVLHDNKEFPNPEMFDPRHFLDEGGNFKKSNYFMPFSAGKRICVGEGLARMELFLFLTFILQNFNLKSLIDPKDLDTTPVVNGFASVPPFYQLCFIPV
Caspase-3 (Homo sapiens), sequence (P42574 whole entry, looked up): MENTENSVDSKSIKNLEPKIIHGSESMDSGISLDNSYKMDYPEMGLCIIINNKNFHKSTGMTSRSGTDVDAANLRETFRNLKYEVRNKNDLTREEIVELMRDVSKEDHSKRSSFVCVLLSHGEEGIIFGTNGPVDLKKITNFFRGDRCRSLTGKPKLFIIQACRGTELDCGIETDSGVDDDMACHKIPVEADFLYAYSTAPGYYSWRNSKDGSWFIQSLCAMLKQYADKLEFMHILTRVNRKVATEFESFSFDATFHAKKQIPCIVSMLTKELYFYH
Cytochrome P450 3A4 (Homo sapiens), sequence (P08684 whole entry, looked up): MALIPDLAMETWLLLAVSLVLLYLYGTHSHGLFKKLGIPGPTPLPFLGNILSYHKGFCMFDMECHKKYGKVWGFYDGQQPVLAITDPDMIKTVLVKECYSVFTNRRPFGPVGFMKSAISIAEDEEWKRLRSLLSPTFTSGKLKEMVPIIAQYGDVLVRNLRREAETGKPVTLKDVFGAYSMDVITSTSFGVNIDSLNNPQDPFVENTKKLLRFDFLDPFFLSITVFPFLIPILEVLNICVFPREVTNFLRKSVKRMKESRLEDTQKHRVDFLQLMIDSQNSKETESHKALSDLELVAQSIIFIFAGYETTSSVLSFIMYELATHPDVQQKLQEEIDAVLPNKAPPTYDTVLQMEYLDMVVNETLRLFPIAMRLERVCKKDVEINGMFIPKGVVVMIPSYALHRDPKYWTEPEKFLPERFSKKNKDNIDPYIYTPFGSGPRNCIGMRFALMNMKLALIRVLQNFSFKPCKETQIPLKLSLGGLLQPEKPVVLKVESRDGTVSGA

For the molecule `CC[C@H](c1ccc(O)cc1)[C@@H](CC)c1ccc(O)cc1`, the concentration at half-maximal activity (AC50) is 77.1 µM (active) in test [1]; 77.7 µM (active) in the test with BCL2L11 (gene 10018); 78.4 µM (active) in the test with Caspase-3 (Homo sapiens); 83.4 µM (active) in test [6]; 79.4 µM (active) in [9]; 80.3 µM (active) in test [10]. The results for the AC50 (in the test with CYP2E1 (gene 1571); with CYP4A11 (gene 1579); in test [13]) were 87.9 µM (active), 76.7 µM (active) and 78.7 µM (active), respectively. Moreover, the result in test [2], in test [3], in test [4], in test [5], in test [7] and in test [8] was inactive. The result (in the test with CYP2C8 (gene 1558); in the test with CYP2C9 (gene 1559); in test [11]; in test [12]) was inactive.
With `Cc1cc(CCN2CCN(c3nsc4ccccc34)CC2)cc2c1NC(=O)CC2(C)C`, the molecule was classed as inactive (in [1]; with BCL2L11 (gene 10018); in [5]; with Caspase-3 (Homo sapiens); in test [6]; in test [8]). Besides, the molecule was called inactive in [12] and in test [13]. In addition, the AC50 in test [2] was 72.6 µM (active); in test [3] it was 75.9 µM (active); in [4], 68.2 µM (active); in test [7] it was 12.6 µM (active); in test [9], 79.7 µM (active); in test [10] it was 88.4 µM (active). The concentration at half-maximal activity (AC50) was 82.5 µM (active) with CYP2C8 (gene 1558); 80.3 µM (active) in the test with CYP2C9 (gene 1559); 66.2 µM (active) with CYP2E1 (gene 1571); 63.9 µM (active) with CYP4A11 (gene 1579); 92 µM (active) in [14]; 71.9 µM (active) in test [11].
Consider `CCCCCCCCCCCCc1ccccc1S(=O)(=O)O`, for which the molecule was classed as inactive (in [1]; with BCL2L11 (gene 10018); in test [5]; with Caspase-3 (Homo sapiens); in [6]; in test [8]). The outcome in [13] was inactive. In addition, the AC50 is 80 µM (active) in test [2]; 80.3 µM (active) in test [3]; 50 µM (active) in [4]; 84.6 µM (active) in [7]; 84.5 µM (active) in [9]; 87.3 µM (active) in [10]. Also, the AC50 was 82.3 µM (active) with CYP2C8 (gene 1558); 83.3 µM (active) in the test with CYP2C9 (gene 1559); 78.3 µM (active) in the test with CYP2E1 (gene 1571); 80.7 µM (active) with CYP4A11 (gene 1579); 89.6 µM (active) in [14]; 62.1 µM (active) in test [11]. In addition, the AC50 in test [12] was 50 µM (active).
